Test systems include T-47D breast; BT-549 breast; MDA-MB-435 melanoma; SW-620 colon; HCT-116 colon; HCC-2998 colon; KM12 colon; MCF7 breast.
Test in all cases: NCI-60 one-dose screen, 48 h (100 = growth as untreated, 0 = no growth, -100 = all killed)
Common to all, as to conditions: 10 µM unless noted

This is part of a sample that, as a whole, favours compounds with a hit. Of some 83,000 tested, about 20% had one in any assay.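 Activity criterion: percent growth below 10, measured after cells in 96-well plates were exposed to a single compound concentration for 48 hours.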 Values without a mark were called inactive. The source made the active and inactive calls.

18 compounds from PubChem BioAssay (NCI) can be followed below.

With `Cc1ccc(S(=O)(=O)N2CCN(C(=O)CSc3nc4ccc(C)cc4[nH]3)CC2)cc1`, the growth in the test on T-47D breast was 99.8%; in the test with BT-549 breast, 106%; with MDA-MB-435 melanoma it was 109%; in the test on SW-620 colon, 102%; with HCT-116 colon, 103%; with HCC-2998 colon, 122%. In the test with KM12 colon, the growth was 105%.

For `COc1cc(NC(=O)NCc2ccco2)ccc1-c1ccc(NC(=O)NCc2ccco2)cc1OC`, the growth in the test on T-47D breast is 40.9%; in the test on BT-549 breast it was 81.7%; with MDA-MB-435 melanoma, 76.5%; in the test with SW-620 colon, 72.6%; with MCF7 breast it was 44.7%; in the test on HCT-116 colon, 35.2%. The growth in the test on KM12 colon was 47.8%.

On to `COP(=O)(OC)C(c1ccc(O)cc1)(c1ccc(O)cc1)c1ccc(O)cc1`, for which the growth is 104% with T-47D breast; 133% in the test on BT-549 breast; 118% in the test on MDA-MB-435 melanoma; 97.3% in the test with SW-620 colon; 82.7% in the test on HCT-116 colon; 127% with HCC-2998 colon. For the same compound, the growth in the test with KM12 colon is 113%.

Consider `C[C@H](C(=O)N[C@@H](Cc1ccc(-c2ccccc2)cc1)C(=O)NC1CC(C)(C)NC(C)(C)C1)c1ccc(-c2ccccc2)c(F)c1`, for which the growth with T-47D breast is -37.2% (active); in the test on BT-549 breast, -19.8% (active); in the test on MDA-MB-435 melanoma it was -90.1% (active); with SW-620 colon, -78.2% (active); in the test on HCT-116 colon, -85.8% (active); in the test on HCC-2998 colon, -83% (active). The growth in the test on KM12 colon is -80% (active).

As to `O=C(CSc1ncc(-c2ccccc2)n1-c1ccccc1)Nc1ccc(-c2nc3ccccc3s2)cc1`, the growth is 56.3% with T-47D breast; 103% in the test with BT-549 breast; 55.9% in the test with MDA-MB-435 melanoma; 64.4% in the test with SW-620 colon; 31.2% with MCF7 breast; 42.1% in the test on HCT-116 colon. In addition, the growth in the test on KM12 colon is 51.1%.

For `O=C(Nc1ccccc1)c1cc(-n2cnc([N+](=O)[O-])c2)cc(-n2cnc([N+](=O)[O-])c2)n1`, the growth was 107% in the test on T-47D breast; 113% in the test with BT-549 breast; 122% in the test with MDA-MB-435 melanoma; 99.7% in the test with SW-620 colon; 103% in the test with HCT-116 colon; 65.2% with HCC-2998 colon. Moreover, the growth in the test on KM12 colon is 94.1%.

For the compound `CC[C@@H](C)/C=C(C)/C=C/C(O)=C1\C(=O)N[C@@H](Cc2ccc(OC(=O)[C@@](OC)(c3ccccc3)C(F)(F)F)cc2)C1=O`, the growth was 113% in the test with T-47D breast; 88.8% with BT-549 breast; 101% with MDA-MB-435 melanoma; 96.7% with SW-620 colon; 99.8% in the test with MCF7 breast; 91% in the test on HCT-116 colon. Besides, in the test on KM12 colon, the growth was 91.1%.

Take `Cn1c(=O)c2[nH]c(=S)n(Cc3ccccc3)c2n(C)c1=O`: the growth in the test with T-47D breast is 98.8%; in the test with BT-549 breast, 106%; with MDA-MB-435 melanoma, 119%; in the test with SW-620 colon, 100%; in the test with MCF7 breast it was 101%; in the test on HCT-116 colon, 98.2%. Further, the growth in the test on KM12 colon was 109%.

`O=Cc1ncc(-c2ccc(C(F)(F)F)cc2)c(NC2CCCCCC2)n1`: the growth with T-47D breast is -19% [100 µM] (active); in the test on BT-549 breast, -93.4% [100 µM] (active); in the test on MDA-MB-435 melanoma it was -88.1% [100 µM] (active); in the test with SW-620 colon, -44.4% [100 µM] (active); in the test with HCT-116 colon, -94.3% [100 µM] (active); in the test with HCC-2998 colon it was -74.4% [100 µM] (active). Moreover, the growth with KM12 colon was -87.6% [100 µM] (active).

In the case of `COc1ccc(C2=NN(C(N)=S)C(c3ccc4c(c3)OCO4)C2)cc1` (stereo unspecified), the growth in the test on T-47D breast was 36.7%; with BT-549 breast, -2.03% (active); with MDA-MB-435 melanoma, 3.04% (active); in the test on SW-620 colon, 1.46% (active); in the test with HCT-116 colon, 1.71% (active); in the test on HCC-2998 colon, -24.7% (active). Further, in the test on KM12 colon, the growth is 2.57% (active).

Turning to `C#C[C@]1(O)CCC2C3CCc4cc(O)ccc4C3CC[C@@]21C` (stereo partly specified), the growth in the test on T-47D breast was 50.3%; in the test on BT-549 breast, 36.8%; with MDA-MB-435 melanoma, -5.44% (active); in the test with SW-620 colon it was 21.2%; in the test on HCT-116 colon, 19%; with HCC-2998 colon, 61%. In addition, the growth in the test with KM12 colon was 21.9%.

On to `COc1ccc(NS(=O)(=O)N2CCCCC2)cc1`, for which the growth with T-47D breast was 95.3%; in the test with BT-549 breast it was 104%; in the test on MDA-MB-435 melanoma, 116%; in the test on SW-620 colon, 98%; in the test with MCF7 breast, 108%; in the test on HCT-116 colon, 103%. Further, the growth in the test with KM12 colon was 110%.

Consider `CC(=O)N1N=C(c2ccc(C(F)(F)F)cc2)CC1c1ccc2c(c1)OCO2` (stereo unspecified), for which the growth in the test on T-47D breast was 86.2%; with BT-549 breast, 93.7%; in the test with MDA-MB-435 melanoma, 78.2%; with SW-620 colon, 88.4%; in the test with HCT-116 colon, 45.5%; with HCC-2998 colon, 94.3%. Besides, in the test with KM12 colon, the growth is 89.2%.

In the case of `O=C1C=CC(=O)N1c1ccccc1N1C(=O)C=CC1=O`, the growth was 102% with T-47D breast; 104% with BT-549 breast; 122% in the test with MDA-MB-435 melanoma; 57.9% in the test on SW-620 colon; 97.1% in the test with MCF7 breast; 105% with HCT-116 colon. For the same compound, in the test with KM12 colon, the growth was 117%.

In the case of `Nc1ccccc1C#Cc1ccccc1C#Cc1ccc(OCCCCCCOc2ccc(C#Cc3ccccc3C#Cc3ccccc3N)cc2)cc1`, the growth is 90.1% in the test with T-47D breast; 104% with BT-549 breast; 97.5% in the test on MDA-MB-435 melanoma; 98.9% in the test with SW-620 colon; 110% in the test with HCT-116 colon; 95.5% in the test on HCC-2998 colon. The growth in the test with KM12 colon was 113%.

On to `COc1cc(C(=O)/C=C/c2cccc(Nc3ccnc4cc(Cl)ccc34)c2)cc(OC)c1OC`, for which the growth in the test on T-47D breast was -46.4% (active); in the test on BT-549 breast it was -27.9% (active); in the test on MDA-MB-435 melanoma it was -16.1% (active); with SW-620 colon it was -51.5% (active); with HCT-116 colon, -62.5% (active); with HCC-2998 colon, 40.1%. Further, the growth with KM12 colon was -8.69% (active).

With `c1ccc(Nc2ccc(Nc3nc(-c4ccccc4)nc4ccccc34)cc2)cc1`, the growth in the test with T-47D breast was 47.9%; in the test with BT-549 breast it was 93.8%; in the test on MDA-MB-435 melanoma, 87.5%; with SW-620 colon it was 75.7%; with HCT-116 colon it was 74.9%; in the test with HCC-2998 colon it was 89%. For the same compound, the growth with KM12 colon was 36.4%.

Regarding `c1cc[n+](Cc2ccnc3ccccc23)cc1`, the growth with T-47D breast is 106%; in the test on BT-549 breast, 112%; in the test with MDA-MB-435 melanoma, 100%; with SW-620 colon, 50.2%; in the test on HCT-116 colon, 21.1%; with HCC-2998 colon, 105%. The growth in the test on KM12 colon was 103%.
